Measurements published in PubChem BioAssay.
Active and inactive are the calls of the source.

Assays:
[1] = tested on: PRMT1 (protein arginine N-methyltransferase 1); assay: small molecules binding arginine methyltransferase PRMT1 – biochemical, small-molecule microarray, 635 nm fluorescence, primary screen (AID 1088); conditions: higher = more signal;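 also: binding of Prmt1 protein to compounds spotted on small-molecule microarray slides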
[2] = growth effects on S. cerevisiae YJM789 – YJM789 clinical isolate, OD600, 24 h, basal, primary screen (AID 1089); conditions: higher = more signal, called active from +8 up or from −8 down;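 also: growth of clinical yeast isolate S. cerevisiae YJM 789 seeded 1000 cells per well; test concentration not given here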
[3] = S. pombe growth modifiers, basal conditions – strain 972, OD600, 24 h, no modulator, primary screen (AID 1090);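 also: basal condition with compound alone and no growth modifier present; test concentration not given here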; conditions: S. pombe 972 growth, higher = more signal, called active from +8 up or from −8 down
[4] = budding yeast growth modifiers under rapamycin – strain BY4716, OD600, 96 h, primary screen (AID 1091); also: test concentration not given here; conditions: S. cerevisiae BY4716 + rapamycin, higher = more signal, called active from +8 up or from −8 down
[5] = biological target: Torsin-1A-interacting protein 2 (Homo sapiens) (UniProt Q8NFQ8); assay: small molecules binding lysate-expressed LULL1 – cell lysate, human LULL1 lysate, 635/667 nm fluorescence, primary screen (AID 1092); conditions: small-molecule microarray, hLULL1 lysate binding, 635 nm fluorescence; higher = more signal;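 also: probe is lysate of COS7 cells overexpressing human LULL1; score merges per-feature 667 nm fluorescence with signal-to-noise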
[6] = optical density change of DRC41 E. coli – strain DRC41, OD650, 24 h, E. coli filamentation project, primary screen (AID 1093);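 also: MC1000 strain lacking acrAB efflux and sulA so SOS filamentation is blocked; test concentration not given here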; conditions: E. coli DRC41 growth, higher = more signal, called active from +8 up or from −8 down
[7] = probe aLefty2 binding to arrayed compounds – biochemical, biotinylated probe, 635/667 nm fluorescence, primary screen (AID 1094); conditions: small-molecule microarray, higher = more signal;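 also: score merges spot fluorescence near 667 nm with spot signal-to-noise ratio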
[8] = tested on: Noggin (protein binding on small-molecule microarray); assay: small molecules binding Noggin protein – biochemical, 635/667 nm fluorescence, primary screen (AID 1095); conditions: 635 nm fluorescence, higher = more signal;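 also: score merges 667 nm feature fluorescence with signal to noise over triplicate slides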
[9] = biological target: Neurogenic locus notch homolog protein 3 (Homo sapiens) (UniProt Q9UM47); assay: small molecules binding NOTCH3 protein – biochemical, 635/667 nm fluorescence, primary screen (AID 1096); conditions: small-molecule microarray, 635 nm fluorescence, higher = more signal
[10] = probe aEGFR binding to arrayed compounds – biochemical, biotinylated probe, 635/667 nm fluorescence, primary screen (AID 1097); conditions: small-molecule microarray, higher = more signal;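 also: probe is a biotinylated anti-EGFR antibody binding compounds printed on slides; score combines fluorescence near 667 nm and signal to noise of each spot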

Chain of Torsin-1A-interacting protein 2 (Homo sapiens) (Q8NFQ8 whole entry, looked up): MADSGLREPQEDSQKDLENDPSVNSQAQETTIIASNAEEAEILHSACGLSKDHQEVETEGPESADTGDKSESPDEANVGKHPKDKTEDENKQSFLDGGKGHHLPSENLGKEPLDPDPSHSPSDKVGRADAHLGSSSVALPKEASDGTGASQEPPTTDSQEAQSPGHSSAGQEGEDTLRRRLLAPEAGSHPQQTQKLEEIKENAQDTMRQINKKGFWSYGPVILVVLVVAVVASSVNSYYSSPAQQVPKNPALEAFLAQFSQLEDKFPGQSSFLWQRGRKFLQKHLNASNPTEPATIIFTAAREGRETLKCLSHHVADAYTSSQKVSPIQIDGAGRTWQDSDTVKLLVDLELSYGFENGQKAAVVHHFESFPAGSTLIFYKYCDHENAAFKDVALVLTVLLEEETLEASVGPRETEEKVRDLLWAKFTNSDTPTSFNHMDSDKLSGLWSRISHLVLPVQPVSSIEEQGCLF
Chain of Neurogenic locus notch homolog protein 3 (Homo sapiens) (Q9UM47 whole entry, looked up): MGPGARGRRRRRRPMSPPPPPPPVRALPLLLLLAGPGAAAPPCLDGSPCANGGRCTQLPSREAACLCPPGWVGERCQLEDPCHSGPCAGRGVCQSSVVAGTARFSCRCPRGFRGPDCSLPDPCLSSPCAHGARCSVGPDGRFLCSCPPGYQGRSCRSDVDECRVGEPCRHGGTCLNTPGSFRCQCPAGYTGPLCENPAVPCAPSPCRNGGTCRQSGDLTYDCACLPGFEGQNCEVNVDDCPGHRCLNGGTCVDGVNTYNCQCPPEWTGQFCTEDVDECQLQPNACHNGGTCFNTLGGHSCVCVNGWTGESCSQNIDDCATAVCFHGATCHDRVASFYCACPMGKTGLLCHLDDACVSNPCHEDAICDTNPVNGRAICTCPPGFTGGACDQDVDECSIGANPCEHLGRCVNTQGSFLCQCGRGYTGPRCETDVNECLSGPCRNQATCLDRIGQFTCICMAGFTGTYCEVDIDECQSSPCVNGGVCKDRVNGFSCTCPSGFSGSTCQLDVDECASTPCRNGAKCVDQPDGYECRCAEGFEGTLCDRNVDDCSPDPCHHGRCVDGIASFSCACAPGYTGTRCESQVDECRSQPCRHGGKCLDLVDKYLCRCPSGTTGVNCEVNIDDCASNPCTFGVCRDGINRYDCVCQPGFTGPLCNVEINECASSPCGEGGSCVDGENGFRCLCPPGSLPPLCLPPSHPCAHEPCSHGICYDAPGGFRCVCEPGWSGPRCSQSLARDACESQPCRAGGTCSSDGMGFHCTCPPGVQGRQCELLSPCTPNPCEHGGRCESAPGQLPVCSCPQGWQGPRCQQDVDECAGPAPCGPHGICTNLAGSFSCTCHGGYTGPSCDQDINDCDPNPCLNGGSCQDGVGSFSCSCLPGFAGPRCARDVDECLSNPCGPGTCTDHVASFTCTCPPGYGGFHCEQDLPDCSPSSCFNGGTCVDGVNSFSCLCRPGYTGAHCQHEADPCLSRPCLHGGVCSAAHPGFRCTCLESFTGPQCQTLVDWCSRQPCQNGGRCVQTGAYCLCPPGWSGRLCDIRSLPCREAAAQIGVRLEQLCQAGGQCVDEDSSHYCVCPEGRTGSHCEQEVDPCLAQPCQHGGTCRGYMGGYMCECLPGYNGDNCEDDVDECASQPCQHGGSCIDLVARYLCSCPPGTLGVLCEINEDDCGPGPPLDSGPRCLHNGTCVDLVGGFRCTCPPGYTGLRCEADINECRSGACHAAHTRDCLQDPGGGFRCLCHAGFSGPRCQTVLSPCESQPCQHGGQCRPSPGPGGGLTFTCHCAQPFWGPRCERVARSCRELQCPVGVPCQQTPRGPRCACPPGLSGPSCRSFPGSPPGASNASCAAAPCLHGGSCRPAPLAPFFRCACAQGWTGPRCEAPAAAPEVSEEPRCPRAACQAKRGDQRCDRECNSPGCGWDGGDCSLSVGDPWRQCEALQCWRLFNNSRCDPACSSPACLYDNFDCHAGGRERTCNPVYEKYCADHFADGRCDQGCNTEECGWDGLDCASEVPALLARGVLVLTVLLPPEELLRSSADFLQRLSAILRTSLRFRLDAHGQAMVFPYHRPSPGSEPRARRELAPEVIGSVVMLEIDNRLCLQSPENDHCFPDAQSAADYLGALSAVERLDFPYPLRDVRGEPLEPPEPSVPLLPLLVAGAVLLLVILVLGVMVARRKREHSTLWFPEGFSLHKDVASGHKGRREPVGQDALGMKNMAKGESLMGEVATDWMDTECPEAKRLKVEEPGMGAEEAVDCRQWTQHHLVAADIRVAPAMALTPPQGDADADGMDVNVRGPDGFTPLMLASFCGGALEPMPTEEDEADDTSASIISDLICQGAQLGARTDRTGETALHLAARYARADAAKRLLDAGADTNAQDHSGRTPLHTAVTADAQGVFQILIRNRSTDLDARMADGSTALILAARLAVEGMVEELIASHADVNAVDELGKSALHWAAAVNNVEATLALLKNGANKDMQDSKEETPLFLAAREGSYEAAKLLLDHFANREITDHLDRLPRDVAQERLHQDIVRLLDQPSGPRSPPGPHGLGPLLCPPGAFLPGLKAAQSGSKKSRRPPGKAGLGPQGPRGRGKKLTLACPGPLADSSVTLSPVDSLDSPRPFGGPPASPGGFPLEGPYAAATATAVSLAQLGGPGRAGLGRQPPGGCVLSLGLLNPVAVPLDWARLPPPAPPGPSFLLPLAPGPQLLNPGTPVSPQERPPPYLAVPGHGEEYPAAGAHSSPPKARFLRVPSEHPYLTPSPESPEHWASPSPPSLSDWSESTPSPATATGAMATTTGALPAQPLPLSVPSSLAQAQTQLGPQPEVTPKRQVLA

| SMILES | composite z-score [1] | z-score [2] | z-score [3] | z-score [4] | composite z-score [5] | z-score [6] | composite z-score [7] | composite z-score [8] | composite z-score [9] | composite z-score [10] |
| --- | --- | --- | --- | --- | --- | --- | --- | --- | --- | --- |
| C=C(COC)/C(=C/C[C@H](OC(=O)c1ccncc1)c1ccc(CO)o1)c1cc(C(=O)OC)ccc1OC | 1.55 | -0.787 (inactive) | 0.132 (inactive) | -0.443 (inactive) | 1.84 | 0.55 (inactive) | 0.0421 | 0.834 | 1.12 | -0.112 |
| COC(=O)[C@H](C)NC(=O)CCC1CC(OC(=O)NCc2cccc3ccccc23)CC2(CCCC(COC(=O)NCCc3ccc(Cl)cc3)O2)O1 (stereo not given in full) | 1.27 | -0.915 (inactive) | -0.253 (inactive) | 0.511 (inactive) | 1.57 | 0.129 (inactive) | -0.145 | 0.328 | 1.13 | -0.0967 |
| CC(C)[Si]1(C(C)C)O[C@@H](c2ccccc2)c2cc(C3CC3)nc(-c3ccccc3)c21 | 0.0587 | -0.443 (inactive) | -5.5 (inactive) | -0.215 (inactive) | -0.332 | -0.867 (inactive) | -0.34 | -0.207 | 0.492 | -0.0304 |
| C=CC[C@@H]1C=C[C@H](ON=C2c3cc(OC)ccc3O[C@H](c3cccc(OC)c3)[C@H]2O)[C@@H](CO)O1 | -0.524 | -0.39 (inactive) | -0.851 (inactive) | -1.42 (inactive) | 0.813 | 0.686 (inactive) | -0.233 | -0.0543 | 0.0033 | -0.133 |
| COC(=O)CC=C[C@@H](C)[C@@H](C=NO[C@@H](C)c1cc(-c2c(C)cc(C)cc2C)no1)OC | -1.43 | -0.0365 (inactive) | -0.875 (inactive) | 0.599 (inactive) | -1.2 | -0.622 (inactive) | -0.047 | -0.119 | -0.75 | -0.419 |
| C#CCCCON=C1C[C@@H](O)[C@@H](O)[C@@H]2[C@@H]3C(=O)N(c4cccc(Oc5ccccc5)c4)C(=O)[C@@H]3CC[C@@H]12 | 0.678 | 0.71 (inactive) | 0.329 (inactive) | -0.426 (inactive) | 2.51 | 0.303 (inactive) | -0.0961 | 0.376 | 1.1 | 0.0675 |
| C#CCCCON=C1C[C@@H](O)[C@@H](O)[C@@H]2[C@@H]3C(=O)N(CCC(=O)OCC)C(=O)[C@@H]3CC[C@@H]12 | -0.683 | -0.969 (inactive) | 0.068 (inactive) | -0.664 (inactive) | 0.654 | 0.827 (inactive) | 0.706 | -1.1 | -1.01 | -0.152 |
| CC[C@@H](c1ccccc1)n1c(=O)n2n(c1=O)[C@H]1[C@H](O)[C@@H]3O[C@@H]3C(=NOCC(C)C)[C@H]1CC2 | -0.179 | 1.3 (inactive) | -0.0534 (inactive) | 1.37 (inactive) | 0.543 | 0.409 (inactive) | -0.213 | 0.288 | 0.586 | -0.0967 |
| COc1ccc([Si](C)(C)[C@@H]2[C@@H](CC(=O)N3CCC[C@H]3CO)O[C@]3(C(=O)N(Cc4cccc(N5CCC5=O)c4)c4ccccc43)[C@H]2C)cc1 | 1.54 | -0.569 (inactive) | -0.184 (inactive) | 0.284 (inactive) | 2.64 | 0.37 (inactive) | -0.0204 | 1.5 | 1.15 | -0.0953 |
| COCC(=C=CC[C@@H](O)c1ccccc1OCCO)CCO | 0.68 | 0.621 (inactive) | 0.0008 (inactive) | 0.199 (inactive) | 2.36 | 0.71 (inactive) | 0.0378 | 0.436 | 0.442 | -0.0332 |
| COc1ccc(O[C@H]2C=C[C@@H](c3ccccc3)O[C@@H]2COC(=O)CCC(C)=NO[C@@H](C)c2cc(-c3c(C)cc(C)cc3C)no2)cc1 | -0.225 | -0.843 (inactive) | 1.09 (inactive) | -0.159 (inactive) | -0.687 | -0.312 (inactive) | -0.219 | -0.916 | -2.17 | -0.214 |
| COC(=O)[C@@]1(Cc2ccc(F)cc2)[C@H]2c3cc(C(=O)N(C)C)n(Cc4ccc(OC)c(OC)c4)c3C[C@H]2CN1C(=O)c1ccccc1 | -1.32 | 0.0573 (inactive) | -0.636 (inactive) | -0.249 (inactive) | 1.54 | -0.31 (inactive) | 0.498 | -0.344 | -0.309 | 0.365 |
| CO[C@H]1COC(=O)[C@H](C)NC(=O)[C@@H](C)COC(=O)CC=C[C@@H]1C | 0.748 | -0.156 (inactive) | 0.473 (inactive) | -0.564 (inactive) | -0.498 | 0.2 (inactive) | -0.103 | 0.3 | 0.674 | -0.02 |
| O=C1C[C@@H](O)[C@@H](O)[C@@H]2[C@@H]3C(=O)N(c4cccc(Oc5ccccc5)c4)C(=O)[C@@H]3CC[C@@H]12 | 0.766 | -0.336 (inactive) | -0.444 (inactive) | -0.622 (inactive) | 1.42 | 0.185 (inactive) | -0.177 | 0.468 | 1.09 | 0.126 |
| CC(C)C[C@@H]1NC(=O)[C@H]2C[C@@H](C(=O)NCCCCCCN(C)C)[C@@H](c3cccc(OCCO)c3)N2C1=O | 1.53 | -1.16 (inactive) | 0.184 (inactive) | -0.46 (inactive) | 2.12 | -0.0145 (inactive) | 0.173 | 1.19 | 1.04 | 0.0948 |
